Results: PubChem BioAssay (NCATS)
The source made the active and inactive calls. Unless noted, calls follow the shape of the dose curve; as a rule, active = well fitted curve in the direction sought with a large enough effect (not every such curve was filed as active); inconclusive = small, poorly fitted or top-dose-only effect, or effect the other way, or another doubt; inactive = no such curve, though single readings can be large or run the other way.

Target: Pyruvate kinase PKM (Homo sapiens) (UniProt P14618)
Assay: qHTS Assay for Activators of Human Muscle Pyruvate Kinase (AID 954);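 also: 0% = uninhibited enzyme and -100% = no enzyme or full thiadiazolimine inhibition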
Conditions: purified human muscle pyruvate kinase, luciferase-coupled luminescence, 1 h; series mostly up to 57.5 µM; activity change, negative = inhibition: at the top concentration
In short: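 Compound pinned into substrate mix (0.5 mM PEP, 0.1 mM ADP), then 0.1 nM PKM2 added; 1 h, RT. Stop/detection luciferase reagent added, luminescence read. Normalized to no-inhibition and no-enzyme or reference-inhibitor controls.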

Sequence of Pyruvate kinase PKM (Homo sapiens) (P14618 whole entry, looked up): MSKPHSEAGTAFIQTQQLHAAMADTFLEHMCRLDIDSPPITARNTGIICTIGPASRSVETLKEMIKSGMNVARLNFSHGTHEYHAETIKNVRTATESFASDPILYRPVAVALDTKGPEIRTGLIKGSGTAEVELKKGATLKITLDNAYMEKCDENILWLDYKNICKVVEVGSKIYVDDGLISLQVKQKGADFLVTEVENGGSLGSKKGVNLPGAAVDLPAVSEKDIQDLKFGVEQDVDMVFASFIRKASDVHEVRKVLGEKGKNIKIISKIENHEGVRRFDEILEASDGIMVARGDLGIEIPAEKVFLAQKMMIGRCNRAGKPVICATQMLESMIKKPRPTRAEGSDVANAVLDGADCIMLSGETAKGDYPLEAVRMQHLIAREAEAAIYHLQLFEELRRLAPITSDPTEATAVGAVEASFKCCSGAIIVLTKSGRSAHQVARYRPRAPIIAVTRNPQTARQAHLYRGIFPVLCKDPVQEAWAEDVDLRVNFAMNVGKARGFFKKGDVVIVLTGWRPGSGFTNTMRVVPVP

SMILES | activity change, negative = inhibition
C[C@](N)(Cc1ccc(O)c(O)c1)C(=O)O | 0.871% (inactive)
CCc1cccc2c3c([nH]c12)C(CC)(CC(=O)O)OCC3 (configuration not stated) | 13% (inactive)
CNCCCC12CCC(c3ccccc31)c1ccccc12 | -6.73% (inactive)
Nc1nc2c(ncn2COC(CO)CO)c(=O)[nH]1 | -27.8% (inactive)
OCCN1CCN(CCCN2c3ccccc3Sc3ccc(C(F)(F)F)cc32)CC1 | 0.662% (inactive)
Nc1nnc(-c2cccc(Cl)c2Cl)c(N)n1 | -11.6% (inactive)
CC[N+](CC)(CC)CCOc1cccc(OCC[N+](CC)(CC)CC)c1OCC[N+](CC)(CC)CC | -28.9% (inactive)
Cn1cnc2c1c(=O)[nH]c(=O)n2C | 0.584% (inactive)
CN(C)C(=O)C(CCN1CCC(O)(c2ccc(Cl)cc2)CC1)(c1ccccc1)c1ccccc1 | -16.4% (inactive)
Cn1ccc2cc3c(cc21)CCN3C(=O)Nc1cccnc1 | -104% (inactive)
COC(=O)Nc1nc2ccc(C(=O)c3cccs3)cc2[nH]1 | -18.5% (inactive)
O=C1c2c(O)ccc(O)c2C(=O)c2c(NCCNCCO)ccc(NCCNCCO)c21 | -34.3% (inactive)
CCCCc1oc2ccccc2c1C(=O)c1cc(I)c(OCCN(CC)CC)c(I)c1 | -16.2% (inactive)
Cc1cc(C(C)(C)C)c(O)c(C)c1CC1=NCCN1 | 3.37% (inactive)
OCCN(CCO)c1nc(N2CCCCC2)c2nc(N(CCO)CCO)nc(N3CCCCC3)c2n1 | -7.59% (inactive)
CN1CCC(=C2c3ccccc3C=Cc3ccccc32)CC1 | -8.21% (inactive)
CN1CCC(=C2c3ccccc3CC(=O)c3sccc32)CC1 | -15.3% (inactive)
CN(C)CCC=C1c2ccccc2C=Cc2ccccc21 | -19.3% (inactive)
CN1CCN(C2=Nc3cc(Cl)ccc3Nc3ccccc32)CC1 | -5.88% (inactive)

Target: Pyruvate kinase (Leishmania mexicana) (UniProt Q27686)
Assay: qHTS Validation Assay for Activators of Leishmania Mexicana Pyruvate Kinase (AID 959; active = well fitted activation curve with a large enough effect)
Conditions: purified L. mexicana pyruvate kinase, enzyme activity; series mostly up to 57.5 µM; activity change, positive = activation: at the top concentration
In short: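 Pyruvate kinase activity of E451W LmPYK (0.2 nM) was followed as ATP output after 1 h at room temperature with 0.5 mM PEP and 0.1 mM ADP, detected by PKLight luminescence.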

Sequence of Pyruvate kinase (Leishmania mexicana) (Q27686 2-499 E452W): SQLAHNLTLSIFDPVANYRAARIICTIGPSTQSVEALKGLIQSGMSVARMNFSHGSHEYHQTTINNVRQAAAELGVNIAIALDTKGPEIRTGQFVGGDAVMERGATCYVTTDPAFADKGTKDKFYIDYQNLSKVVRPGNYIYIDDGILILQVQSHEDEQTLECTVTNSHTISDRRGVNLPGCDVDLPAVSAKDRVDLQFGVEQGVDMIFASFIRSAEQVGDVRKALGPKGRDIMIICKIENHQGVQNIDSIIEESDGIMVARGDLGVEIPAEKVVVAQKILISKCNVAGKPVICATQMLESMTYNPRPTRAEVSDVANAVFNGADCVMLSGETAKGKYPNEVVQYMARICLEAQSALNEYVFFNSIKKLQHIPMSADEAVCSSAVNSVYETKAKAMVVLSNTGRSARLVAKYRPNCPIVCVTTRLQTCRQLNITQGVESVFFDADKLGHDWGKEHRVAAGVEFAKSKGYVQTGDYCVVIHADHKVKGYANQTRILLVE

SMILES | activity change, positive = activation
O=C(Nc1ccc([N+](=O)[O-])cc1Cl)c1cc(Cl)ccc1O | -71.8% (inactive)
Cn1ccc2cc3c(cc21)CCN3C(=O)Nc1cccnc1 | -90.9% (inactive)
O=C1c2c(O)ccc(O)c2C(=O)c2c(NCCNCCO)ccc(NCCNCCO)c21 | -36% (inactive)
